A selection: hits, their analogues and other compounds. The true share with any hit is near 5.7%.
GLP1R ag = activates the human GLP-1 receptor; AID 624172; P43220; HEK293 GLP-1R CRE-luciferase, luminescence, 4-6 h; cells express a hypersensitive GLP-1R form; 380,000 tested, 0.007% active; Potency, µM (titrated, usually from 45.6 µM), usual class: activators
Target sequence (P43220 whole entry, looked up): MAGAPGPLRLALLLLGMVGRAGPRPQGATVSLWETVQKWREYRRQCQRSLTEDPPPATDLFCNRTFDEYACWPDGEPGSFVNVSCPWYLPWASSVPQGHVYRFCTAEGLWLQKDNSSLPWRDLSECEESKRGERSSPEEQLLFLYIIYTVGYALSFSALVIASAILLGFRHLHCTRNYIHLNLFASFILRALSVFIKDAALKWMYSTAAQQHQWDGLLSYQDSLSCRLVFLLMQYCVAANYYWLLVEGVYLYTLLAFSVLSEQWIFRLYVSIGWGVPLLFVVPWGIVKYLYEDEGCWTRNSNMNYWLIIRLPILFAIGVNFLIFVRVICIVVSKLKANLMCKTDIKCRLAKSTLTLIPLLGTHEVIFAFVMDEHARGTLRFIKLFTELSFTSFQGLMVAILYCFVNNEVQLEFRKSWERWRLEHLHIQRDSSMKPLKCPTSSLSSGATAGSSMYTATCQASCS
D3 ag = activates the human D3 dopamine receptor; max activation, %; 410,000 tested, 0.58% active; P35462; AID 652048; D3R DiscoveRx beta-arrestin cells, luminescence, 90 min; in the data active = max activation above about 30%
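Agonist mode: compounds and dopamine controls were applied to plated cells for 90 min at 37 degrees C after an overnight attachment at 1500 cells/well. Luminescent read-out followed 30 - 60 minutes at room temperature with DiscoveRx detection reagent.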
DRD3 antagonist = antagonists of human D3 dopamine receptor; P35462; D3R cells, DiscoveRx beta-arrestin luminescence, antagonist mode; stronger effect = lower value; max response, negative = inhibition, %; 360,000 tested, 2.5% active; in the data active = max response below about -50%; inconclusive = no clear call, values can overlap the other calls
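Cells plated overnight at 1500 cells/well, then exposed to library compounds with dopamine controls for 90 minutes at 37 degrees C. DiscoveRx reagent added for 30–60 minutes at room temperature; luminescence read, quantitative HTS format.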
ClpP mod = qHTS Assay for Activators of ClpP; ATP-dependent Clp protease proteolytic subunit (Bacillus subtilis (strain 168)), P80244; purified B. subtilis ClpP, FRET peptide cleavage, 20 min; Potency, µM (doses to about 57.5 µM); 340,000 tested, 1.9% active; active = well fitted falling curve with a large enough effect; inconclusive = small, poorly fitted or top-dose-only effect; inactive = no such curve, though single readings can be large or run the other way; also: the source files actives as falling curves though it sought activators and does not explain the sign; nearly all actives have a fitted effect of over 65% in size
Target sequence (P80244 whole entry, looked up): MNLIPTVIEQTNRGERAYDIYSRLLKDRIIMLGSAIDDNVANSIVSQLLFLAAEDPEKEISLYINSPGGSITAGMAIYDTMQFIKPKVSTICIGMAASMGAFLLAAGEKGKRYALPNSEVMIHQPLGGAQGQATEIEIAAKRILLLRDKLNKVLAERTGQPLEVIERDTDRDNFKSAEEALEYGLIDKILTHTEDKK
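ClpP 10 microg/mL final, pH 8 Tris/KCl buffer with BSA, glycerol, Tween-20; compound pinned in; FRET-FV substrate; RT 20 min; Ex320/Em430; ΔFRET vs ADEP 5.8 microM, DMSO, no enzyme.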
GLP-1R inv ag = inverse agonists of human GLP-1 receptor | Potency, µM (titrated, usually from 38.3 µM), hits mostly inhibitors | 410,000 tested, 1.6% active | P43220 | HEK293 GLP-1R CRE-luciferase, luminescence, 24 h; GLP-1R form is constitutively active; also: nearly all actives have a fitted effect of over 55% in size
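Using stably transfected HEK293 (constitutively active GLP-1R, cAMP-luciferase reporter), compounds were incubated 24 hr and luciferase measured by luminescence.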
GLP1R cytotox = cytotoxic in the GLP-1 receptor inverse agonist counter-screen; HEK293 cAMP-luciferase reporter cells, luminescence, 24 h; Potency, µM (top dose mostly 38.3 µM), hits mostly inhibitors; 410,000 tested, 0.13% active; AID 624418;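 also: loss of luciferase light is scored as toxicity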
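To flag toxic compounds, the library was rerun on cells for 24 hr at 37 deg C and 5% CO2. Viability-linked luminescence was captured 12 min after adding luciferase detection reagent.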
Each line names hits and unclear results; the compound was inactive in the other large screens. Unless noted, calls follow the shape of the dose curve; as a rule, active = well fitted curve in the direction sought with a large enough effect; inconclusive = small, poorly fitted or top-dose-only effect, or another doubt; inactive = no such curve, though single readings can be large; an effect the other way counts as inactive or inconclusive.

CCOc1ccc(S(=O)(=O)NCC2CCCO2)c2ccccc12 (stereo not given)	GLP-1R inv ag inconclusive
CN1c2ccsc2C(O)=C(C(=S)Nc2ccc(F)c(Cl)c2)S1(=O)=O	DRD3 antagonist -93.4, GLP-1R inv ag inconclusive
COc1cccc(C(=O)Nc2nc(-c3ccc(S(=O)(=O)N4CCOCC4)cc3)cs2)c1	ClpP mod inconclusive, GLP-1R inv ag inconclusive
Cc1ccc(NC(=O)c2cc3nc(-c4ccc5c(c4)OCO5)cc(C(F)(F)F)n3n2)cc1Cl	none (no result: GLP1R ag, DRD3 antagonist)
Cc1nn(Cc2ccc(Cl)cc2Cl)c(C)c1NC(=O)c1ccc(COc2cc(Cl)ccc2Cl)o1	GLP-1R inv ag inconclusive
O=c1cc(-c2ccccc2)n(S(=O)(=O)c2ccc3ccccc3c2)o1	DRD3 antagonist -77
Cc1ccc(S/C(=N/S(=O)(=O)c2ccc(Cl)cc2)c2ccccc2)cc1	none (no result: GLP1R ag, D3 ag, DRD3 antagonist, GLP-1R inv ag, GLP1R cytotox)
CCN(CC)c1cc(C)c2cc(NC(=O)/C=C/c3ccccc3Cl)ccc2n1	GLP-1R inv ag inconclusive, GLP1R cytotox inconclusive (no result: DRD3 antagonist)
Cc1cccc(-c2nc3c4ccccc4nc(N4CCN(c5cc(C)ccc5C)CC4)n3n2)c1	none (no result: GLP1R ag, DRD3 antagonist)
C=CS(=O)(=O)c1sc(Cl)c(N2CCOCC2)c1[N+](=O)[O-]	DRD3 antagonist -72.4, GLP-1R inv ag inconclusive, GLP1R cytotox inconclusive (no result: ClpP mod)
O=C(COc1ccc(S(=O)(=O)N2CCCCC2)cc1)NCc1cccnc1	D3 ag 35.8
O=C1CC(O)(c2ccccc2)C(c2ccccc2)=C1c1ccccc1 (stereo not given)	DRD3 antagonist inconclusive, GLP-1R inv ag 10µM
C=CCn1c(C)cc(C(=O)COc2ccc(C)nc2[N+](=O)[O-])c1C	ClpP mod 4µM, GLP-1R inv ag inconclusive
CCN(CC)CCCNC(=O)c1oc2c(c1C)-c1nn(Cc3ccc(Cl)cc3)cc1CC2	ClpP mod 15.8µM, GLP-1R inv ag inconclusive, GLP1R cytotox inconclusive (no result: GLP1R ag, DRD3 antagonist)
Cc1c(C(=O)N2CCC(C)CC2)cccc1[N+](=O)[O-]	none
Clc1cccc(-c2nc(-c3ccccn3)no2)c1	none
COc1ccc(NC(=O)C(CC(C)C)NC(=O)C2CCCCC2)cc1 (stereo not given)	none (no result: GLP1R ag, DRD3 antagonist)
CCOC(=O)C1=C(C)Nc2sc(C(=O)c3ccc(C)cc3)c(N)c2C1c1ccc(C(=O)OC)cc1 (stereo not given)	ClpP mod 8.91µM
O=C(c1nn(Cc2ccccc2)c(=O)c2ccccc12)N1CCN(C/C=C/c2ccccc2)CC1	GLP-1R inv ag 7.9µM
CCNC(=O)[C@H]1CCCN1C(=O)[C@H](CCCN=C(N)N)NC(=O)[C@H](CC(C)C)NC(=O)[C@H](CC(C)C)NC(=O)[C@@H](Cc1ccc(O)cc1)NC(=O)[C@H](CO)NC(=O)[C@@H](Cc1c[nH]c2ccccc12)NC(=O)[C@H](Cc1cnc[nH]1)NC(=O)[C@@H]1CCC(=O)N1	none (no result: D3 ag, DRD3 antagonist, ClpP mod, GLP-1R inv ag, GLP1R cytotox)
CC(C)(C)C1CCc2onc(C(=O)Nc3sc4c(c3C#N)CCCC4)c2C1 (stereo not given)	none (no result: GLP1R ag, DRD3 antagonist)
CCc1cc(Cn2nc(-c3ccccc3)cc2C(=O)NCc2ccccc2OC)on1	GLP-1R inv ag 11.2µM
Cc1ccc(-c2nn(-c3ccccc3)cc2/C=N/O)cc1	DRD3 antagonist -53, GLP-1R inv ag inconclusive (no result: ClpP mod)
COc1ccc(CCC(=O)NC2CC(=O)N(c3ccc(OC)cc3)C2)cc1 (stereo not given)	none (no result: GLP1R ag, DRD3 antagonist)
CCOC(=O)N1CCN(C(=O)c2ccc3c(=O)n(Cc4ccc(Cl)cc4)c(=S)[nH]c3c2)CC1	GLP-1R inv ag 2µM
O=C(CSc1n[nH]c(-c2ccccc2)n1)N1CCN(c2ccccc2F)CC1	none (no result: GLP1R ag, DRD3 antagonist)
COc1cc2c(cc1OC)/C(=C/c1ccc(N(C)C)cc1)C=C2	none (no result: GLP1R ag, D3 ag, DRD3 antagonist, GLP-1R inv ag, GLP1R cytotox)
O=C(O)c1cccc(S(=O)(=O)Nc2ccc([N+](=O)[O-])cc2O)c1	none
COc1ccc2oc(C(=O)OCC(=O)NCC3CCCO3)c(C)c2c1 (stereo not given)	ClpP mod 13µM, GLP-1R inv ag inconclusive
COc1ccc(CNC(=O)Cn2c(=O)oc3cc(S(=O)(=O)NCc4ccccc4)ccc32)cc1	none (no result: GLP1R ag, DRD3 antagonist)
O=c1ccn([C@@H]2O[C@H](CNS(=O)(=O)C3CC3)[C@@H](O)[C@H]2O)c(=O)[nH]1	none
Cc1onc(-c2c(F)cccc2Cl)c1C(=O)N1CCc2ccccc21	D3 ag 33.8
Oc1ccccc1C1SC(c2ccccc2O)SC(c2ccccc2O)S1 (stereo not given)	GLP-1R inv ag 1.1µM, GLP1R cytotox inconclusive (no result: ClpP mod)
O=C(CSc1cccc[n+]1[O-])Nc1ccccc1C(F)(F)F	none (no result: ClpP mod)
COC(=O)c1ccc(C)c(NC(=O)c2ccc(CN3CCc4ccccc4C3)cc2)c1	DRD3 antagonist -92, GLP-1R inv ag inconclusive
Cc1ccnc(NC(=O)c2oc3ccccc3c2C)c1	GLP-1R inv ag 11µM (no result: ClpP mod)
O=C(NC1CCCc2ccccc21)c1ccc(S(=O)(=O)N2CCOCC2)cc1 (stereo not given)	none
CC1(C)CC(=O)c2sc(NC(=O)CN3CCCCC3)nc2C1	ClpP mod 16µM, GLP-1R inv ag inconclusive
O=c1[nH]c2cc3c(cc2cc1CN(CCc1ccccc1)Cc1nnnn1CC1CCCO1)OCO3 (stereo not given)	ClpP mod 25µM
CCCn1nc(C(=O)Nc2ccc(S(=O)(=O)Nc3nccs3)cc2)c2ccccc2c1=O	ClpP mod 25µM
Cc1cc(N2CCN(C(c3ccccc3)c3ccccc3)CC2)n2ncnc2n1	GLP-1R inv ag 11µM
CCC(=O)c1ccc(OCC(O)CN2CCCCC2)cc1 (stereo not given)	DRD3 antagonist inconclusive
Cc1ccc(Oc2ncccc2/C=N/OCc2ccc(Cl)c(Cl)c2)cc1	GLP-1R inv ag 10µM
N#CC(c1ccc(Cl)cc1)c1ccc2c(C(F)(F)F)cc(C(F)(F)F)nc2n1 (stereo not given)	GLP-1R inv ag 7.08µM, GLP1R cytotox 7.94µM
O=C(NCCc1ccccc1)c1c[nH]c2c(F)cccc2c1=O	DRD3 antagonist -50
O=C(Cc1cn(Cc2cccc(Cl)c2)c2ccccc12)N1CCCCCC1	GLP-1R inv ag 10µM
Cc1ccc(C)c(S(=O)(=O)Nc2cc(SCC(=O)O)c(O)c3ccccc23)c1	DRD3 antagonist inconclusive
S=c1[nH]nc(-c2ccccn2)n1/N=C/c1ccccc1	DRD3 antagonist -52
CC1(C)COCN1S(=O)(=O)c1ccc(C(=O)Nc2nnc(-c3ccc(Cl)s3)o2)cc1	GLP-1R inv ag inconclusive, GLP1R cytotox inconclusive

From PubChem BioAssay
